TROY NFkB inh: TROY signaling inhibition | AID 1347056 | inhibition, % at 10 µM | hit rate 0.98% among 360,000 | Q293 LMP1-TROYcd NF-kB luciferase reporter, 4 h;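 active means compounds whose plate-normalised and pattern-corrected inhibition of the luciferase reporter signal at the single screening dose is 50% or more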
HSP90 refold inh: HSP90 refolding inhibition in rabbit reticulocyte lysate. luciferase refolding luminescence, 3 h. inhibition, % at 5.6 µM. hit rate 0.91% among 290,000. AID 1789;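 active means inhibition above the screen-wide mean plus 3 SD, computed separately per campaign, cut at about 16% in these data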;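 further: 0% = DMSO wells and 100% = 60 µM geldanamycin wells; inhibitors lower the luminescence because luciferase stays unfolded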
Platelet DG rel: modulates dense granule release in human platelets | human platelet-rich plasma, SFLLRN dense granule ATP release, luminescence | inhibition, %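 (compounds screened at 7.5 µM in platelet-rich plasma)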 | hit rate 0.22% among 300,000;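 active means mean replicate score, as percent of positive control, at or above 50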
C8 TRAIL sens: sensitizes caspase-8 expressing cells to TRAIL; NB7+C8 cells + TRAIL, ATPlite viability luminescence; inhibition (viability loss, TRAIL sensitization), % at 10 µM; hit rate 1% among 360,000; AID 624354;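 active means compounds causing at least 50% loss of cell viability in the single-dose screen, relative to plate controls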
TWEAK-Fn14 inh: TWEAK-Fn14 signaling inhibition; hit rate 2% among 360,000; inhibition, % at 10 µM; TWEAK-stimulated Fn14 reporter cells, luciferase luminescence, 8 h; in the data active means inhibition above about 50%
PPC-1+TRAIL kill: PPC-1 cancer cell killing with TRAIL present. PPC-1 cells + TRAIL, ATPLite viability luminescence. cell killing (% activity), % at 4 µM or 5 µM. hit rate 0.41% among 220,000;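 active means cell killing above 50% in the first pass at 4 µM, then a duplicate retest at 5 µM averaging 50% or more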;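 further: plate controls were cells with TRAIL plus DMSO for no effect and medium-only wells lacking cells for full effect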
* hit, by the source's call; . = no result given. Only some compounds are listed: those with a hit (about 3.5% of all), similar ones and a draw of the others.

SMILES	TROY NFkB inh	HSP90 refold inh	Platelet DG rel	C8 TRAIL sens	TWEAK-Fn14 inh	PPC-1+TRAIL kill
Nc1ccccc1C(=O)NN=Cc1cccnc1	-33	.	.	60*	4	.
COc1ccc(-c2cc(=O)n(CCC#N)[nH]2)cc1	4	65*	6	-13	-6	14
CCOC(=O)/C(=C\c1ccc(OC(F)F)cc1)C1=Nn2c(nnc2-c2ccc(Cl)cc2)SC1	90*	-1	4	94*	105*	29
O=C(N/N=C/c1cccc(OC(=O)c2ccco2)c1)c1ccc(F)cc1	-57	-1	3	71*	-21	44
O=C(Nc1ccc(Cl)cc1)N[C@H]1CC[C@H](CCn2cc(-c3ccccc3F)nn2)O[C@@H]1CO	.	.	.	27	.	.
O=C(Nc1ccc(Oc2ccccc2)cc1)N[C@@H](Cc1ccccc1)C(=O)O	4	2	-1	-3	13	.
COc1cc(C(=O)Nc2nc(-c3ccc(C)cc3)cs2)ccc1OCC(=O)N1CCOCC1	57*	3	-1	4	46	17
N#Cc1c(/N=C/c2cccs2)sc2c1CCCCC2	0	7	16	54*	28	-8
CCC(C)(C)NC(=O)CCCSc1nc2ccccc2[nH]1	-12	-4	-1	-1	-6	15
C/C(=N\Nc1nc2ccccc2s1)c1ccc(Br)s1	31	-3	-3	29	51*	12
Cc1ccc(Nc2nc(CSc3nnc(-c4cccnc4)n3-c3ccccc3C)cs2)cc1	51*	-2	7	9	53*	24
N#Cc1cc2c(nc1SCC(N)=O)CCCCC2	-2	2	-2	20	-4	19
NS(=O)(=O)c1cccc(NC(=O)CSc2n[nH]c(-c3cccs3)n2)c1	15	.	.	4	9	.
CC1CC1C(=O)N(C)CC(=O)Nc1ccccc1Br (centres undefined)	4	.	.	4	1	.
COC(=O)CCN(C(=O)c1ccc(Cl)c([N+](=O)[O-])c1)c1ccccn1	-17	2	3	-5	-6	-29
CSc1ncc(OCc2ccccc2)c(=O)[nH]1	4	1	.	-10	-11	2
COc1cc(/C=C(\C#N)c2nc3ccccc3s2)cc([N+](=O)[O-])c1O	18	3	-6	-6	27	-15
COc1cccc(/C=N/NC(=O)c2nnn(-c3nonc3N)c2C(C)C)c1	-12	4	14	1	-7	.
CCCCc1ccc(NC(=O)CSC2=NN3CCCC(=O)N=C3S2)cc1	13	3	13	19	8	.
COc1ccc(N(C(=O)c2cnccn2)C(C(=O)NC2CCCCC2)c2ccc(Cl)cc2)cc1 (centres undefined)	-14	6	6	0	8	.
O=C(Nc1ccc(C(=O)NCCCN2CCCCC2)cc1)C1=CSCCO1	-2	-3	10	-3	-2	.
Nc1nc2c(c(=O)[nH]1)C(c1cccc3ccccc13)C1=C(N2)c2ccccc2C1=O (centres undefined)	8	0	.	1	13	-2
CC(=O)c1c(C)[nH]c(C(=O)OCC(=O)Nc2cc(Cl)ccc2[N+](=O)[O-])c1C	70*	-3	0	13	88*	-3
O=C(COC(=O)Cc1ccccc1[N+](=O)[O-])NCC1CCCCC1	5	0	-3	5	-4	0
O=C1NC(c2ccc3c(c2)OCO3)Nc2ccccc21 (centres undefined)	-43	-1	11	26	-19	71*
SMILES	TROY NFkB inh	HSP90 refold inh	Platelet DG rel	C8 TRAIL sens	TWEAK-Fn14 inh	PPC-1+TRAIL kill
CCOC(=O)N1CCC(=NNC(=O)COc2ccc(OC)cc2)CC1	-8	-6	-2	-12	96*	19
COc1ccc(C2CC(=O)N(CC(=O)NCC3CCCO3)c3ccccc3S2)cc1 (centres undefined)	52*	5	-4	1	47	7
O=C(Oc1ccc(Cl)c2cccnc12)c1cccc([N+](=O)[O-])c1	5	-3	18	-8	21	0
C[C@H](CO)N1C[C@H](C)[C@H](CN(C)Cc2cncnc2)Oc2cc(Br)ccc2S1(=O)=O	12	.	.	4	0	.
CC(/C=N/NC(=O)c1n[nH]c2c1CCC2)=C\c1ccccc1	-30	1	2	47*	-36	20
O=C(NNc1c2ccccc2nc2ccccc12)c1ccccc1O	54*	-6	-16	0	21	16
CN=c1sc2c(n1C)C(=O)c1ccccc1C2=O	48	.	.	76*	89*	.
CS(=O)(=O)c1ccc(C(=O)OCc2nnc(-c3ccccc3)o2)cc1[N+](=O)[O-]	66*	3	-3	1	66*	28
CN(C)c1ccc(/C=C2\N=C(c3ccc(Cl)c([N+](=O)[O-])c3)NC2=O)cc1	-1	-1	-8	32	-7	14
O=C(O)c1ccc(NCc2nc3ccccc3n2Cc2ccccc2)cc1	-2	4	17	18	-9	15
CC(=O)Nc1cccc(OCCCOc2cccc([N+](=O)[O-])c2)c1	-25	.	.	2	-20	.
Cc1ccc(NC(=O)CSc2nc3ccc(Nc4nc(N5CCOCC5)nc(N5CCOCC5)n4)cc3s2)cc1	9	3	.	55*	-46	.
Cc1sc2ncnc(N3CCC(C(=O)N(C)CC(=O)Nc4ccccc4Br)CC3)c2c1C	30	-1	19	15	51*	.
CCOc1cc(C2NN=C(c3ccc(C)cc3)S2)ccc1O (centres undefined)	-65	-6	.	39	-39	18
COc1cccc(Nc2nc(-c3ccc4c(c3)OCCO4)cs2)c1	43	4	12	23	33	26
Cc1onc(C(=O)N2CCC(C(N)=O)CC2)c1-c1ccccc1Cl	1	2	3	3	87*	-11
O=C(Nc1nc2ccc(SC(F)F)cc2s1)c1ccc(NS(=O)(=O)c2ccc(F)c(F)c2)cc1	54*	-3	17	3	71*	11
Cn1c(CSCc2ccc(Cl)c(Cl)c2)nnc1SCC(=O)Nc1nccs1	20	-2	-8	14	51*	2
COc1ccc(Cl)cc1N(CC(=O)NCCSc1ccccn1)S(=O)(=O)c1ccccc1	6	6	-2	-1	14	.
COc1ccc(CCN2CC(C(=O)OCC(=O)N(C)Cc3ccccc3)CC2=O)cc1OC (centres undefined)	3	.	.	-2	-7	.
CCSc1nc(N2CCCCC2)c2c(c1C#N)CCCC2	.	-1	18	2	94*	-9
O=C(NC1CCCCCCC1)c1cc(F)c(F)cc1Cl	-42	-3	-2	5	-30	21
CCOC(=O)/C(C#N)=N/Nc1ccc(S(=O)(=O)N2CCc3ccccc32)cc1	52*	2	3	5	36	6
c1ccc2oc(-c3ccc(Nc4nc(N5CCOCC5)nc(N5CCOCC5)n4)cc3)nc2c1	-20	.	.	11	1	.
O=C1c2ccccc2C(=O)N1CCCCN(C(=O)c1ccco1)c1ccc(Cl)cc1	4	6	5	-4	-20	26
c1csc(-c2nc3c4ccccc4c4ccccc4c3[nH]2)c1	-17	2	-2	11	69*	36
COc1ccc(Cl)cc1N1C(=O)/C(=C/c2sccc2C)N=C1SCC(=O)NC1CC1	-8	.	.	19	-10	.

Screening data as filed in PubChem.
